Records with an inconclusive call do not appear. A call without a number means that no potency is given here. Values without a mark were called inactive. Active and inactive are the calls of the source. Calls come from the whole dose curve; as a rule, active = well fitted inhibition curve with a large enough effect; inconclusive = small, poorly fitted or top-dose-only effect; inactive = flat fitted curve, though single readings scatter.
target: Phospholipid hydroperoxide glutathione peroxidase GPX4 (Homo sapiens) (UniProt P36969); test: Primary qHTS Assay for Inhibitors of Recombinant Selenoprotein Glutathione Peroxidase 4 (GPX4) (AID 1845192); conditions: recombinant GPX4, GR-coupled NADPH fluorescence, 15 min; series mostly up to 50 µM; note: nearly all actives have a fitted effect of over 65% in size
Source text: Assay Provider: Elias S.J. Arner MD PhD.
Department of Medical Biochemistry and Biophysics
Karolinska Institutet, Solna, Stockholm, Sweden
Selenoprotein glutathione peroxidases (GPX), like the ubiquitously expressed GPX1 and the ferroptosis modulator GPX4, enact their antioxidant activities by reducing hydroperoxides using glutathione. […] GPX1 and GPX4 inhibitors have thus shown promise as anti-cancer agents. Existing inhibitors are often promiscuous, or modulate GPX activity only indirectly, so novel direct inhibitors identified through screening against GPX1 and GPX4 could be valuable. Here, we developed optimized glutathione reductase (GR)-coupled GPX assays for the biochemical high-throughput screen (HTS) of almost 12,000 compounds with known mechanisms of action. Initial hits were triaged using a GR counter-screen, assessed for isoform specificity using a separate GPX2 assay, and were assessed for general selenocysteine-targeting activity using a thioredoxin reductase (TXNRD1) assay. With this suite of assays, we identified novel GPX1/GPX2- and GPX4-specific inhibitors and can here present a validated pipeline for future discovery research for selenoprotein-targeting agents.
SEQUENCE No. (e.g., 1, 2, 3, etc.); […] (e.g., Cells, Incubation, Reagent, etc.); VALUE; DESCRIPTION.
1; Reagent 1; 3 uL; 333.33 nM GPx4 enzyme or no enzyme control in 1536-well, black, solid Greiner assay plate.
2; Compound; 25 nL; Kalypsis pin tool (Wako USA) equipped with a 1536-well pin head.
3; Incubation; 30 min; room temperature.
4; Reagent 2; 1 uL; 500 nM GR, 5 mM GSH, 2.5 mM NADPH solution
5; Reagent 3; 1 uL; 2.5 mM CHP in 50% EtOH.
6; Detection; Fluorescence; ViewLux microplate reader, excitation 340 nm and emission 450 nm.
7; Incubation; 15 min; room temperature.
8; Detection; Fluorescence; ViewLux microplate reader, excitation 340 nm and emission 450 nm.
NOTES (numbers refer to Sequence numbers above)
1. 3 µL of 333.33 nM GPX4 and 0.016% BSA in assay buffer (50 mM Tris-HCl, 2 mM EDTA (pH 7.5), 150 mM NaCl) was added to columns 3-48 of 1536-well plates using a BioRAPTR Flying Reagent Dispenser (Let's Go Robotics (LGR), Carlsbad, CA). A no-enzyme control (0.01% BSA in TES assay buffer) was added to columns 1-2.
2. 25 nL, library and DMSO controls were added to each well with a pin tool (Kalypsys).
3. The assay plates were incubated for 30 minutes at room temperature.
4. 1 µL of master mix (500 nM glutathione reductase (GR), 5 mM reduced glutathione (GSH), 2.5 mM NADPH in assay buffer) was added.
5. 1 µL of cumene hydroperoxide (CHP) ([2.5 mM] in 50% EtOH) was then added within 5 minutes to initiate the reaction. Final concentrations were: 200 nM GPX4, 1 mM GSH, 0.5 mM CHP, 0.5 mM NADPH, 100 nM GR, 0.01% BSA.
6. Initial fluorescence readout (t=0) at 340/450 nm was measured using a ViewLux multimodal detector (PerkinElmer, Waltham, MA).
8. Endpoint fluorescence readout (t=15) at 340/450 nm was measured 15 min after room temperature incubation.

Phospholipid hydroperoxide glutathione peroxidase GPX4 (Homo sapiens), sequence (P36969 whole entry, looked up): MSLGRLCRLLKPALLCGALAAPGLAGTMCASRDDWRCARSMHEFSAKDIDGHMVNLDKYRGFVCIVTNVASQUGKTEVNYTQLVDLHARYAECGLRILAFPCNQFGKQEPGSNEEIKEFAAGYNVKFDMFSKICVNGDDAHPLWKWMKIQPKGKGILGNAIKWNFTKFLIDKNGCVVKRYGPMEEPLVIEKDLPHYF

SMILES	Potency	outcome	activity change, negative = inhibition
CC1=C(C(=O)O)/C(=C\CO[C@@H]2O[C@H](CO)[C@@H](O)[C@H](O)[C@H]2O)C(OC(=O)/C=C\c2ccc(O)cc2)C1 (stereo not given in full)	inactive		
O=C(c1cn(Cc2cncn2Cc2ccc(Br)cc2)cc1-c1cccc2ccccc12)N1CCOCC1	inactive		
c1cc(Nc2cc(C3CC3)[nH]n2)nc(Nc2ccc3nc[nH]c3c2)n1	inactive		
COc1cc(O)cc(C)c1C(=O)O[C@H]1[C@@H](OC(C)=O)[C@H](n2ccc(=O)[nH]c2=O)O[C@@H]1CO	inactive		
CC1=CCC(C(C)(C)O[C@@H]2O[C@H](CO[C@@H]3O[C@@H](C)[C@H](O)[C@@H](O)[C@H]3O)[C@@H](O)[C@H](O)[C@H]2O)CC1 (stereo not given in full)	inactive		
C=CC(C)(O)CC/C=C(\C)C(=O)OC1C(O)C(CO)OC(OC(=O)C23CCC(C)(C)CC2C2=CCC4C5(C)CCC(OC6OC(COC7OCC(OC(C)=O)C(O)C7OC7OC(COC(C)=O)C(O)C(O)C7O)C(O)C(O)C6O)C(C)(C)C5CCC4(C)C2(C)C(O)C3O)C1OC1OCC(OC2OCC(O)C(OC3OCC(O)C(O)C3O)C2O)C(O)C1O (stereo not given)		inactive [at 9.73 µM]	
COc1ccc(C(O)C(C)OC2OC(CO)C(O)C(O)C2O)cc1 (stereo not given)	inactive		
COc1cc(Nc2nc3c(s2)CCCC3c2ccc(F)cc2)ccc1-n1cnc(C)c1 (stereo not given)	inactive		
CON(C)C(=O)[C@H](O)[C@H](Cc1ccccc1)NC(=O)c1cc2cc(Cl)ccc2[nH]1	inactive		
C=C1C(=O)OC2C1CCC(=C)C1CC(OC(C)=O)C(=C)C12 (stereo not given)	inactive		
C=CC[C@]12C[C@@H](OC)C(=O)C(OC)=C1O[C@@H](c1cc(OC)c3c(c1)OCO3)[C@@H]2C	inactive		
CC(C)CCC[C@@H](C)[C@H]1CC[C@H]2[C@@H]3CC(=O)[C@H]4C[C@@H](O)CC[C@]4(C)[C@H]3CC[C@]12C	inactive		
O=C(CC(c1ccccc1)c1ccccc1)N1CCN(C(c2ccccc2)c2ccccc2)CC1	inactive		
CC1(C)CC[C@]2(C(=O)O[C@@H]3O[C@H](CO[C@@H]4O[C@H](CO)[C@@H](O)[C@H](O)[C@H]4O[C@@H]4O[C@H](CO)[C@H](O)[C@H](O)[C@H]4O)[C@@H](O)[C@H](O[C@@H]4O[C@H](CO)[C@@H](O)[C@H](O)[C@H]4O)[C@H]3O)CC[C@]3(C)C(=CCC4[C@@]5(C)CC[C@H](O[C@@H]6OC[C@@H](O)[C@H](O)[C@H]6O)[C@@](C)(C(=O)O)C5CC[C@]43C)[C@@H]2C1 (stereo not given in full)		inactive [at 9.73 µM]	
CC(=O)OCC1(O)CCC2C(COC3OC(CO)C(O)C(O)C3OC(=O)/C=C/c3ccc(O)cc3)=COC(OC(=O)CC(C)C)C21 (stereo not given)	inactive		
COC(=O)C[C@H]1C(C)(C)[C@H](OC(C)=O)C2CC3=C4CC(=O)O[C@@H](c5ccoc5)[C@]4(C)CCC3[C@@]1(C)C2=O (stereo not given in full)	inactive		
CCOC(=O)CCN(C(=O)c1ccc2c(c1)nc(CNc1ccc(C(=N)N)cc1)n2C)c1ccccn1	inactive		
COc1ccccc1Oc1ccc(N(Cc2cccnc2)S(=O)(=O)CC(F)(F)F)cc1	inactive		
CN1c2ccccc2C(=O)N2CCC3c4ccccc4NC3C21 (stereo not given)	inactive		
COC(=O)C1=CO[C@@H](O[C@@H]2O[C@H](CO)[C@@H](O)[C@H](O)[C@H]2O)[C@@H]2C(CO)=CC[C@]12O	inactive		

SMILES	Potency	outcome	activity change, negative = inhibition
CC1(C)C2CC=C(COC3OC(COC4OCC(O)(CO)C4O)C(O)C(O)C3O)C1C2 (stereo not given)	inactive		
COc1cc2ncnc(Nc3ccc(F)c(Cl)c3)c2cc1NC(=O)/C=C/CN1CCCCC1	inactive		
COC(=O)C1=CO[C@@H](O[C@@H]2O[C@H](CO)[C@@H](O)[C@H](O)[C@H]2O)[C@@H]2C(COC(C)=O)=C[C@H](O)[C@H]12	inactive		
COc1ccc(C2(O)c3ccccc3NC(=O)C2O)cc1 (stereo not given)	inactive		
C[C@@]1(O)[C@H](O)[C@@H](CO)O[C@H]1n1ccc(N)nc1=O	inactive		
NC1CCCCN(c2c(F)cc3c(=O)c(C(=O)O)cn(C4CC4)c3c2Cl)C1 (stereo not given)	inactive		
COc1ccc(F)cc1-c1cc(NC(=O)[C@@H]2CCCNC2)ncc1Cl	inactive		
CC(O)/C=C/C1(O)C(C)C(O[C@@H]2O[C@H](CO)[C@@H](O)[C@H](O)[C@H]2O)C(O)CC1(C)C (stereo not given in full)	inactive		
CC1(C)CC[C@]23CO[C@@]4(CCC5[C@@]6(C)CC[C@H](O[C@@H]7OC[C@H](O[C@@H]8O[C@H](CO)[C@@H](O)[C@H](O)[C@H]8O)[C@H](O)[C@H]7O[C@@H]7O[C@H](CO)[C@@H](O[C@@H]8O[C@H](CO)[C@@H](O)[C@H](O)[C@H]8O)[C@H](O)[C@H]7O)[C@@](C)(CO)C6CC[C@@]5(C)[C@]4(C)C[C@H]2OC2OCC(O)C(O)C2O)C3C1 (stereo not given in full)			-5.8% [at 9.73 µM]
C[C@@H]1O[C@@H](O[C@H]2[C@H](OC(=O)[C@]34CCC(C)(C)C[C@H]3C3=CCC5[C@@]6(C)C[C@H](O)[C@H](O[C@@H]7O[C@H](CO)[C@@H](O)[C@H](O)[C@H]7O)[C@@](C)(CO)C6[C@H](O)C[C@@]5(C)[C@]3(C)CC4)OC[C@H](O)[C@@H]2O)[C@H](O)[C@H](O)[C@H]1O[C@@H]1OC[C@@H](O)[C@H](O[C@@H]2OC[C@](O)(CO)[C@H]2O)[C@H]1O (stereo not given in full)		inactive [at 9.73 µM]	
OC[C@H]1O[C@@H](O[C@H]2[C@H](OCCc3ccccc3)O[C@H](CO)[C@@H](O)[C@@H]2O)[C@H](O)[C@@H](O)[C@@H]1O	inactive		
C=C(C)C1Cc2cc(C(=O)OC3OC(CO)C(O)C(O)C3O)ccc2O1 (stereo not given)	inactive		
C=C1CC23CC1CCC2C12OC(=O)C(C)(CCC1O)C2C3C(=O)O (stereo not given)	inactive		
CC1CC(C(O)C(C)(C)O)OC2CC3(C)C4(C)CCC5C(C)(C)C(=O)CCC5(C)C4CCC3(O)C12O (stereo not given)	inactive		
CC1=C(C(=O)O)/C(=C/CO[C@@H]2O[C@H](COC(=O)/C=C/c3ccc(O)cc3)[C@@H](O)[C@H](O)[C@H]2O)C(O)C1 (stereo not given in full)	inactive		
CCOc1cc(CC(=O)NC(CC(C)C)c2ccccc2N2CCCCC2)ccc1C(=O)O (stereo not given)	inactive		
C/C=C/C=C/C(O)=C1\C(O)=C(C)C(=O)[C@@]2(C)OC(=O)[C@@](C)(NC(=O)/C=C/C(=O)O)[C@@H]12	inactive		
CC(C)c1cccc2c(-c3ccccc3)cc(-c3ccc(-c4ccc(C(=O)O)cc4)[nH]3)nc12	inactive		
CCC1C(=O)OC23C=C[C@@H]4C(C(=O)O)=CO[C@H](O[C@@H]12)[C@@H]43 (stereo not given in full)	inactive		
O=C(OCC1=CC(O)C2C=CO[C@@H](O[C@@H]3O[C@H](CO)[C@@H](O)[C@H](O)[C@H]3O)C12)c1ccccc1 (stereo not given in full)	inactive		

From PubChem BioAssay (NCATS)
